Bioassay records (PubChem)
RE007 growth inh = qHTS Assay for Inhibitors of the HIV-1 protein Vpr; S. pombe RE007 Vpr strain, BacTiter-Glo ATP luminescence, 24 h; Potency, µM (highest dose often 92.2 µM), for inactives: at the highest dose activity change, negative = less growth, hits mostly inhibitors; actives 0.21% (n = 360,000); AID 651644, 2012; active = well fitted falling curve with a large enough effect; inconclusive = small, poorly fitted or top-dose-only effect; inactive = no such curve, though single readings can be large or run the other way; note: nearly all actives have a fitted effect of over 50% in size
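Fission yeast RE007 carrying one integrated HIV-1 vpr copy, seeded at OD 0.01 in PMG+AL medium with 23 nL pinned compound. Grown 24 h at 30 degrees; viability read by BacTiter-Glo luminescence after 5 min.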
Sm TGR inh = qHTS Assay for the Inhibitors of Schistosoma Mansoni Peroxiredoxins; actives 3% (n = 360,000); Potency, µM (series often up to 114 µM), for inactives: at the highest dose activity change, negative = inhibition, most hits filed as inhibitors; purified TGR, DTNB reduction, TNB absorbance 405 nm; AID 485364, 2010; note: nearly all actives have a fitted effect of over 60% in size
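Kinetic colorimetric format: TGR-catalysed, NADPH-driven DTNB reduction monitored via TNB absorbance. Enzyme dispensed at 20 nM; compound exposure 15 min at room temperature before reaction start.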
HCV inhibitor = qHTS Assay for Inhibitors of Hepatitis C Virus (HCV); Huh7.5.1 HCVcc-Cre infection, luciferase reporter, 44 h; Potency, µM (doses to about 41.8 µM), for the others: at the top dose activity change, negative = inhibition, usual class: inhibitors; actives 3.4% (n = 340,000)
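Infectious HCV cell culture screen: compound-treated cells (1,000/well, pre-plated 4 h) are infected with HCVcc-Cre at roughly 0.5 moi and grown 44 h. Infection is quantified by luciferase signal after 15 min substrate incubation at room temperature.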
Lassa entry inh = qHTS for Inhibitors of binding or entry into cells for Lassa Virus; Lassa virus pseudotype entry inhibition, cell reporter; Potency, µM (highest dose often 37.9 µM), for inactives: at the highest dose activity change, negative = inhibition, most hits filed as inhibitors; actives 1.2% (n = 300,000); calls by dose curve; tested in HEK293 cells; note: nearly all actives have a fitted effect of over 50% in size
FMDV antiviral = High Throughput Screening for Foot and Mouth Disease Virus Antivirals; FMDV antiviral cell-based qHTS; Potency, µM (highest dose often 57.9 µM), without a hit: at the highest dose activity change, negative = inhibition, most hits filed as inhibitors; actives 1.2% (n = 410,000); AID 1159524, 2015; calls by dose curve; tested in HEK293T cells; note: read-out not given here; nearly all actives have a fitted effect of over 45% in size
MARV entry inh = qHTS for inhibitors of binding or entry into cells for Marburg Virus; Marburg virus pseudotyped entry inhibition, cell reporter; Potency, µM (doses to about 37.8 µM), without a hit: at the top dose activity change, negative = inhibition, hits mostly inhibitors; actives 1.8% (n = 300,000); AID 540276, 2011; calls by dose curve; tested in HEK293 cells
* marks the source's active call; other numbers are inactive results; ? = inconclusive; . = not tested or not shown; [ ] = dose if it differs, or a comment. An excerpt weighted towards active compounds, which were near 7.2% of everything screened. Unless noted, calls come from the whole dose curve; as a rule, active = well fitted curve in the direction sought with a large enough effect; inconclusive = small, poorly fitted or top-dose-only effect, or another doubt; inactive = no such curve, though single readings can be large; an effect the other way counts as inactive or inconclusive. % is set by controls: 0 for no effect and ±100 for the full control effect; potency is the fitted concentration of half-maximal effect.

SMILES | RE007 growth inh | Sm TGR inh | HCV inhibitor | Lassa entry inh | FMDV antiviral | MARV entry inh
CCCCn1c(O)c(C(CC)=NCCN2CCOCC2)c(=O)[nH]c1=O | -15% | 18µM* | 2% | -11% | 5% | ?
O=C(NCc1cccc(Br)c1)c1cccn1-c1nnc(N2CCCCC2)s1 | . | 6% | . | -10%[46.1 µM] | 5% | .
CN1/C(=C\C(=S)NC(=O)c2ccc([N+](=O)[O-])cc2)C(C)(C)c2ccccc21 | 7% | -19% | ? | . | 5% | .
COCCCN(C(=O)c1cc(Cl)nc2ccccc12)c1c(N)n(Cc2ccccc2)c(=O)[nH]c1=O | -22% | 0% | 8% | 10% | 0% | ?
FC(F)(F)c1ccc(-c2nc(-c3ccccc3)oc2NCc2ccccc2)cc1 | . | . | . | -11%[14.3 µM] | . | -7%[14.2 µM]
CCN(CC)S(=O)(=O)c1ccc(N(C)C)c(NC(=O)C2CCCC2)c1 | 6% | 5% | 0% | . | 6% | .
O=C(NCc1ccccc1)c1ccc(Cl)c(S(=O)(=O)N2CCCC2)c1 | -6% | . | -25% | . | -4% | .
CC1(C)CC2CC(C)(CN2S(=O)(=O)c2ccc(C(=O)Nc3ccc(S(=O)(=O)N4CCOCC4)cc3)cc2)C1 (configuration not stated) | -10% | -1% | ? | 3.5µM* | -17% | 2.8µM*
CC(=O)c1ccc(N/C=C\C(=O)c2ccc(C)cc2)cc1 | -14% | 19% | -27% | ? | 40% | ?
O=C(NC(=S)Nc1ccc(F)cc1)c1ccc2c(c1)OCCO2 | -9% | 11µM* | ? | 13µM* | 0% | ?
O=C(CSCc1ccccc1)N1CCN(C(=O)c2ccco2)CC1 | 10% | 45µM* | -3% | -3% | . | 1%
O=C(C1CCCN(S(=O)(=O)c2cccc3nsnc23)C1)N1CCN(c2ccccn2)CC1 (configuration not stated) | 0% | -18% | ? | -54% | 28µM* | ?
CCOCCCN(C)C1CCN(C(=O)c2oc3ccccc3c2NC(=O)c2cccc([N+](=O)[O-])c2)CC1 | -7% | -24% | 14µM* | ? | 26% | ?
CCOc1ccc(NC(=O)Cn2ncc3c2-c2cc(C)ccc2OC3)cc1 | . | 7% | . | . | -21% | -19%[46.1 µM]
CC(C)C(NC(=O)/C(=C\c1ccco1)NC(=O)c1ccco1)C(=O)O (configuration not stated) | -3% | ? | 12% | . | -10% | .
N#Cc1ccc(CSc2nnc(-c3cccs3)n2-c2ccccc2)cc1 | 0% | -3% | 0.63µM* | ? | ? | ?
CCOc1ccc(N(C(=O)c2snc(C(N)=O)c2N)C(C(=O)NCC2CCCO2)c2ccco2)cc1 (configuration not stated) | 2% | -14% | -20% | ? | -6% | 13µM*
C#Cc1cccc(C(=O)NCc2nc(-c3cccc(NC(=O)c4ccccn4)c3)oc2C)c1 | . | . | . | . | 37% | .
CCCS(=O)(=O)N1CCC(n2c(C)nc3cccnc32)CC1 | . | -8% | . | 6%[46.1 µM] | -15% | .
O=[N+]([O-])c1ccc(N2CCOCC2)c2cccnc12 | 7% | -2% | -4% | . | -15% | .
COc1cccc2nc3cc(C)c(C)cc3nc12 | 2.8µM* | -30% | ? | . | -23% | .
COc1ccc(NC(=O)c2oc3ccc(S(=O)(=O)N4CCCCC4)cc3c2C)cc1 | . | 7% | . | ? | 18µM* | .
CCOC(=O)c1ccc(N2C(=O)c3[nH]nc(-c4ccc(OCC)cc4)c3C2c2cccs2)cc1 (configuration not stated) | . | 0% | . | ? | ? | ?
O=C(/C=C/Nc1ccc(Br)cc1F)c1ccccc1 | -15% | 2% | 6% | 1.6µM* | ? | 1.3µM*
Cc1oc(-c2ccccc2Cl)nc1Cn1cccc1C1=NC(c2ccccc2)CO1 (configuration not stated) | -1% | 12% | 11µM* | 7.3µM* | ? | ?
SMILES | RE007 growth inh | Sm TGR inh | HCV inhibitor | Lassa entry inh | FMDV antiviral | MARV entry inh
CCn1cc2nc(SCc3cc(C)ccc3C)n(Cc3ccc(OC)cc3)c(=O)c2n1 | . | 4% | . | ? | ? | .
CC(C)c1ccc(NC(=O)CSc2ncc3c(n2)-c2ccccc2N(C)S3(=O)=O)cc1 | . | -1% | . | -34%[46.1 µM] | -5% | .
Cc1nn2c(c1-c1ccc(Cl)cc1)N=C(c1ccco1)CC2c1ccccc1 (configuration not stated) | 11% | 20% | 2.5µM* | ? | -4% | ?
CCCn1c(NCc2ccc3c(c2)OCO3)nc2ccccc21 | 15% | 89µM* | ? | 9% | 6% | 9%
COc1ccc(-c2n[nH]c(C)c2-c2cscn2)c(O)c1 | 0% | 7% | -14% | . | -11% | .
COc1ccc(CC(=O)NC2CC(=O)N(c3cccc(F)c3)C2)cc1 (configuration not stated) | . | 0% | . | 4%[46.1 µM] | -10% | .
COc1ccc(S(=O)(=O)Cc2ccc(C(=O)N3CCc4ccccc4C3)o2)cc1 | -2% | 20µM* | 0% | . | -9% | -1%
CN(C)CC(C)(O)c1ccc2c(c1)CN(Cc1cnn(-c3ccccc3)c1)CCO2 (configuration not stated) | . | . | . | . | -7% | .
CC(C)NC(=O)NC(=O)COC(=O)c1ccccc1Oc1ccccc1 | 6% | -34% | 13% | ? | -11% | 11µM*
C=CCn1c(O)c(C2=c3ccccc3=NC2=O)c2ccccc21 | -15% | ? | 5% | ? | 28µM* | ?
CCOc1ccc(S(=O)(=O)Nc2cnc3ccccc3c2)cc1 | -5% | 16% | 1.8µM* | ? | -9% | -28%[46.1 µM]
Cc1ccc(OCCn2c(Br)nc3c2c(=O)n(C)c(=O)n3C)cc1 | -15% | 2% | 8.9µM* | -6% | 0% | 2%
O=C(c1cccs1)N(CCN1CCCCC1)CC1CCCN(C2CCCC2)C1 (configuration not stated) | 6% | 5% | ? | . | 11% | .
CCN(CC)S(=O)(=O)c1cc(NC(=S)NC(=O)C2CCCC2)ccc1C | 10% | . | 3.2µM* | . | -28% | .
Cc1c(CCOC(=O)C23CC4CC(CC(C4)C2)C3)sc[n+]1CC#N | -13% | 4.5µM* | -17% | ? | ? | ?
COc1cccc(CNC(=O)C(=O)NCC(c2ccco2)S(=O)(=O)c2cccs2)c1 (configuration not stated) | . | 4µM* | . | -24%[46.1 µM] | -29% | .
CCc1cc(=O)oc2cc(C)cc(OC(C)C(=O)NC3CCN(Cc4ccccc4)CC3)c12 (configuration not stated) | 1% | -23% | 13µM* | -23%[46.1 µM] | 4% | ?
CC(C)(C)C(=O)Nc1ccc(-c2nc3ccccc3s2)cc1 | . | 0% | . | ? | 4.5µM* | ?
CCn1nc(NC(=O)c2ccncc2)c2cc3cc(C)ccc3nc21 | 5% | 36% | ? | 21% | -9% | -14%
